Data taken from the supplement of paper PMC10849652.
The full data set covers some 8,800 targets. This sample favours those with a hit. About 0.5% of all pairs of compound and target were hits.

Assays:
Assay in all cases: log2 fold change, soluble protein after heating vs DMSO (PISA); higher = thermal stabilisation; K562 lysate, 10 uM; active = over 0.2 and 3.5 SD of the protein, either way, in both replicates (recomputed)
alvocidib = compound: CN1CC[C@H](c2c(O)cc(O)c3c(=O)cc(-c4ccccc4Cl)oc23)[C@H](O)C1 [alvocidib]
In short: (§1)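 The values are log-two fold changes in thermal stability compared with solvent controls and come from duplicates. They were obtained by TMTpro 16plex LC-MS/MS, with channel sums equalised, on the supernatant after 21,000xg for 90 min. That supernatant came from crude K562 extract at 1 mg/mL protein treated with 10 μM compound for 30 min, heated for 3 min across 48°C-58°C, pooled and brought to 0.5% NP-40 at 4°C.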

Tubastatin A = compound: CN1CCc2c(c3ccccc3n2Cc2ccc(C(=O)NO)cc2)C1 [Tubastatin A]
In short: as §1

[1] = compound: CNC(=O)C1=CC=CC=C1NC2=NC(=NC=C2Cl)NC3=C(C=C(C=C3)N4CCOCC4)OC
In short: as §1

defactinib = compound: CNC(=O)c1ccc(Nc2ncc(C(F)(F)F)c(NCc3nccnc3N(C)S(C)(=O)=O)n2)cc1 [defactinib]
In short: as §1

[2] = compound: CNc1nc(-c2ccc3c(N)n[nH]c3c2)cc(N2C[C@@H](C(=O)NC3CCCCC3)CC[C@H]2C)n1
In short: as §1

encorafenib = compound: COC(=O)N[C@@H](C)CNc1nccc(-c2cn(C(C)C)nc2-c2cc(Cl)cc(NS(C)(=O)=O)c2F)n1 [encorafenib]
In short: as §1

[3] = compound: COC(=O)[C@H](CCSC)NC(=O)C1=C(C=C(C=C1)NC[C@H](CS)N)C2=CC=CC=C2
In short: as §1

alisertib = compound: COc1cc(Nc2ncc3c(n2)-c2ccc(Cl)cc2C(c2c(F)cccc2OC)=NC3)ccc1C(=O)O [alisertib]
In short: as §1

[4] = compound: COc1cc2nc(-c3cc(F)ccc3O)nc(N[C@@H]3CNC[C@H]3C(C)(C)O)c2cc1OC
In short: as §1

gefitinib = compound: COc1cc2ncnc(Nc3ccc(F)c(Cl)c3)c2cc1OCCCN1CCOCC1 [gefitinib]
In short: as §1

Measured: log2 fold change

DNM2 (UniProt P50570)
inactive: alvocidib 0.037 | Tubastatin A -0.051 | [1] 0.024 | defactinib 0.007 | [2] 0.029 | encorafenib -0.004 | [3] 0.061 | alisertib 0.014 | [4] -0.02 | gefitinib 0.006

CMIP (UniProt Q8IY22)
inactive: alvocidib 0.002 | Tubastatin A -0.161 | [1] 0.001 | defactinib 0.061 | [2] -0.015 | encorafenib 0.078 | [3] 0.025 | alisertib -0.012 | [4] -0.016 | gefitinib 0.007

CIP2A (UniProt Q8TCG1)
inactive: alvocidib 0.009 | [1] -0.015 | defactinib 0.003 | [2] -0.074 | encorafenib 0.008 | [3] 0.053 | alisertib -0.004 | [4] -0.014 | gefitinib -0.018
active: Tubastatin A -0.294

CSPP1 (UniProt Q1MSJ5)
inactive: alvocidib -0.031 | Tubastatin A -0.03 | [1] -0.028 | defactinib -0.086 | [2] 0.095 | encorafenib 0.119 | [3] -0.195 | alisertib 0.027 | [4] 0.218 | gefitinib -0.054

CLASP2 isoform 3 (UniProt O75122)
inactive: alvocidib -0.151 | Tubastatin A -0.103 | [1] 0.007 | defactinib -0.051 | [2] -0.003 | encorafenib 0.035 | [3] -0.008 | alisertib 0.032 | [4] 0 | gefitinib -0.007

CSNK2A1 (UniProt P68400)
active: [1] 0.337
inactive: alvocidib 0.077 | Tubastatin A 0.019 | defactinib 0.056 | [2] -0.002 | encorafenib -0.004 | [3] -0.005 | alisertib 0.012 | [4] 0.112 | gefitinib -0.024

DERA (UniProt Q9Y315)
inactive: alvocidib 0.121 | Tubastatin A 0.018 | [1] 0.033 | defactinib -0.003 | [2] 0.085 | encorafenib -0.005 | [3] -0.053 | alisertib -0.059 | [4] -0.01 | gefitinib 0.087

DHCR7 (UniProt Q9UBM7)
inactive: alvocidib -0.008 | Tubastatin A -0.038 | [1] -0.008 | defactinib 0.016 | [2] -0.031 | encorafenib 0.019 | [3] 0.037 | alisertib 0.029 | [4] -0.008 | gefitinib -0.035

CRABP2 (UniProt P29373)
Sequence of UniProt P29373 (P29373 whole entry, looked up): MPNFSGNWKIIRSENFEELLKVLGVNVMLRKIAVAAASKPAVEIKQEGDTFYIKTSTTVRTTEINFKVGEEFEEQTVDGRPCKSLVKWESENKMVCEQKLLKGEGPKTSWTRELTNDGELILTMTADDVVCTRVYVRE
inactive: alvocidib -0.025 | Tubastatin A -0.116 | [1] -0.04 | defactinib -0.015 | [2] 0.006 | encorafenib -0.209 | [3] 0.082 | alisertib -0.109 | [4] -0.018 | gefitinib 0.01

CUL1 (UniProt Q13616)
inactive: alvocidib -0.008 | Tubastatin A 0.008 | [1] 0.001 | defactinib -0.019 | [2] 0.013 | encorafenib 0 | [3] -0.042 | alisertib -0.01 | [4] 0.011 | gefitinib -0.038

CXXC1 isoform 2 (UniProt Q9P0U4)
active: [2] 0.468
inactive: alvocidib -0.003 | Tubastatin A -0.138 | [1] -0.021 | defactinib -0.004 | encorafenib -0.032 | [3] 0.152 | alisertib 0.069 | [4] 0.068 | gefitinib 0.015

CNK3/IPCEF1 isoform 2 (UniProt G9CGD6)
inactive: alvocidib -0.483 | Tubastatin A -0.048 | [1] -0.012 | defactinib -0.082 | [2] -0.007 | encorafenib 0.041 | [3] -0.062

COG4 (UniProt Q9H9E3)
Sequence of UniProt Q9H9E3 (Q9H9E3 whole entry, looked up): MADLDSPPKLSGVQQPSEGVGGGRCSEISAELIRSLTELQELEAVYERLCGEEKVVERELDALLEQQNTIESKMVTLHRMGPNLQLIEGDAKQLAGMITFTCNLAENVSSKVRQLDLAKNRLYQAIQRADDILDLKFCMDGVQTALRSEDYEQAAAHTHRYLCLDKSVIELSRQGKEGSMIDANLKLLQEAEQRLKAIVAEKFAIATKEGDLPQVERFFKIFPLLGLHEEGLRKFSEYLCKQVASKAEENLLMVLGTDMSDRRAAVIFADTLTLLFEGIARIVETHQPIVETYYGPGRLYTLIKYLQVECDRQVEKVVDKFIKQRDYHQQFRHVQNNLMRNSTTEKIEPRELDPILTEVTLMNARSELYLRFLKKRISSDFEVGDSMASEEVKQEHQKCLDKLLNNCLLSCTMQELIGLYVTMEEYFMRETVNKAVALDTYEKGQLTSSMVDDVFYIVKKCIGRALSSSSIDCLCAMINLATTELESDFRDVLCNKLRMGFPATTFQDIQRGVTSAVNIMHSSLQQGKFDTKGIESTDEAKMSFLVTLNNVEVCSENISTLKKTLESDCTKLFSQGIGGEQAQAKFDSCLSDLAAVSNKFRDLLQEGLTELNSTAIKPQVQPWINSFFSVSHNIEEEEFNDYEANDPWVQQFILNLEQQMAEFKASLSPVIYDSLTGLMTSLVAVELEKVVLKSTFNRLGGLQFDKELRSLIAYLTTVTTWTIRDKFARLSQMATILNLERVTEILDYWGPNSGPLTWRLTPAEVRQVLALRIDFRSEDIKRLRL
inactive: alvocidib 0.028 | Tubastatin A -0.131 | [1] 0.025 | defactinib 0.029 | [2] -0.003 | encorafenib 0.079 | [3] 0.011 | alisertib 0.016 | [4] 0.022 | gefitinib 0.009

COX20 isoform 2 (UniProt Q5RI15)
inactive: alvocidib 0.102 | Tubastatin A -0.012 | [1] 0.01 | defactinib -0.007 | [2] 0.06 | encorafenib -0.103 | [3] 0.022 | alisertib 0.001 | [4] -0.033 | gefitinib -0.009

DCTN1 isoform 4 (UniProt Q14203)
Sequence of UniProt Q14203 (Q14203 whole entry, looked up): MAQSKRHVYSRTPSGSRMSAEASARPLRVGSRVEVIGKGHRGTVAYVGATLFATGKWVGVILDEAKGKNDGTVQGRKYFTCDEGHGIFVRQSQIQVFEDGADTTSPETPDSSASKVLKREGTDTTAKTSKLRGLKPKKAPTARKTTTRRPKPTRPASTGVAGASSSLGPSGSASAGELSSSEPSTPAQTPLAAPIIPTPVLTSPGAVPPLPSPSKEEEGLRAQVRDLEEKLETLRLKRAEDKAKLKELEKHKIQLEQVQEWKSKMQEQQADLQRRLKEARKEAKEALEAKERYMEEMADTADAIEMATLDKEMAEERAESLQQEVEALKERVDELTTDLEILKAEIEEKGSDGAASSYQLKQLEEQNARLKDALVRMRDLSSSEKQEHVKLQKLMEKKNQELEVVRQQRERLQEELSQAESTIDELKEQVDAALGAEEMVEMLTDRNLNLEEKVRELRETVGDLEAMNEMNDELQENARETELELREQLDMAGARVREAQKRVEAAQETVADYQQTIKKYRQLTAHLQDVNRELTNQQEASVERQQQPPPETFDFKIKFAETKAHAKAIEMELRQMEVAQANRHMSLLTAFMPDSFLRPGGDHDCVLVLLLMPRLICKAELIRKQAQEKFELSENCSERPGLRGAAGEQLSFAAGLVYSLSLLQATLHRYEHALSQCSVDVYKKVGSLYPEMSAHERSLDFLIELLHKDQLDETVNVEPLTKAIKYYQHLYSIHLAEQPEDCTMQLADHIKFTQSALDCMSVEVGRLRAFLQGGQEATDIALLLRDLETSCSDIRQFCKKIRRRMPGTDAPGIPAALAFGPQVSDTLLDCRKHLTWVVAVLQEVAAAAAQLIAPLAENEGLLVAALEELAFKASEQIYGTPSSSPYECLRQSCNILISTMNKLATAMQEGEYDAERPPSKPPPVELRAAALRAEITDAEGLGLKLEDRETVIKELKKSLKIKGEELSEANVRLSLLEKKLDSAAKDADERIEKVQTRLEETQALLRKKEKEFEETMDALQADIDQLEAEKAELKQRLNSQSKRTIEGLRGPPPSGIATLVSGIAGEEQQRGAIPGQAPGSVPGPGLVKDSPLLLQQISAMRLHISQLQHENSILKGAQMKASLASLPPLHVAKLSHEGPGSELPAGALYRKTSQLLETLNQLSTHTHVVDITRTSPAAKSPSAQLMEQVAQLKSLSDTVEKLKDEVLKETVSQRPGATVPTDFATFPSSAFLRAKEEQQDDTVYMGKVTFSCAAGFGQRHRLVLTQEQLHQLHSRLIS
inactive: alvocidib 0.3 | Tubastatin A -0.254 | [1] 0.212 | defactinib -0.046 | [2] 0.105 | encorafenib 0.078 | [3] -0.064 | alisertib 0.107 | [4] -0.05 | gefitinib 0.051

CIC (UniProt I3L2J0)
inactive: alvocidib 0.005 | Tubastatin A -0.03 | [1] 0.072 | defactinib 0.041 | [2] 0.035 | encorafenib -0.002 | [3] 0.052 | alisertib -0.027 | [4] 0.158 | gefitinib -0.098

DDX39A (UniProt O00148)
Sequence of UniProt O00148 (O00148 whole entry, looked up): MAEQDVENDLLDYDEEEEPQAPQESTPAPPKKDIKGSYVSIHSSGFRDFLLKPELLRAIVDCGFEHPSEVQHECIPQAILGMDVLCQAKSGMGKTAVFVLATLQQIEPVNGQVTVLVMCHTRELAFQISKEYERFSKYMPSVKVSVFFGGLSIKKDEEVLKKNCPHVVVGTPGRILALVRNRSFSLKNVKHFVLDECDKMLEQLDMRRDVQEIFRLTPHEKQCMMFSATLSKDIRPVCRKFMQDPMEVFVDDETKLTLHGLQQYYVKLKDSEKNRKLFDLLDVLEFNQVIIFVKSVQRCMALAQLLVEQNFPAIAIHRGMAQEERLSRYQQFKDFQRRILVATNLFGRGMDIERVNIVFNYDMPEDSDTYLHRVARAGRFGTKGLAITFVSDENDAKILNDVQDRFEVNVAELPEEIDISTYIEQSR
inactive: alvocidib -0.017 | Tubastatin A -0.171 | [1] -0.006 | defactinib 0.003 | [2] -0.025 | encorafenib 0.001 | [3] 0.163 | alisertib -0.026 | [4] 0.004 | gefitinib 0.009

CKM (UniProt P06732)
inactive: alvocidib -0.126 | Tubastatin A -0.091 | [1] -0.049 | defactinib -0.033 | [2] -0.037 | encorafenib 0.016 | [3] 0.026 | alisertib -0.015 | [4] 0.031 | gefitinib -0.065

CNST (UniProt Q6PJW8)
inactive: alvocidib 0 | Tubastatin A -0.055 | [1] 0.043 | defactinib 0.041 | [2] -0.027 | encorafenib 0.03 | [3] -0.096 | alisertib -0.031 | [4] 0.024 | gefitinib 0.002

CLASP1 (UniProt Q7Z460)
inactive: alvocidib -0.057 | Tubastatin A -0.032 | [1] -0.005 | defactinib -0.037 | [2] -0.006 | encorafenib 0.058 | [3] 0.009 | alisertib 0.036 | [4] -0.001 | gefitinib 0.018

COMT (UniProt P21964)
inactive: alvocidib 0.012 | Tubastatin A -0.162 | [1] -0.016 | defactinib 0.016 | [2] -0.013 | encorafenib 0.028 | [3] 0.059 | alisertib 0.022 | [4] 0.025 | gefitinib 0.013

CLUH (UniProt O75153)
inactive: alvocidib -0.022 | Tubastatin A -0.076 | [1] -0.076 | defactinib 0.002 | [2] -0.029 | encorafenib 0.007 | [3] 0.058 | alisertib -0.014 | [4] -0.014 | gefitinib 0.017

DHFR (UniProt P00374)
inactive: alvocidib 0.03 | Tubastatin A -0.111 | [1] -0.001 | defactinib 0.039 | [2] -0.023 | encorafenib 0.01 | [3] 0.141 | alisertib 0.017 | [4] -0.192 | gefitinib 0.028

COL6A5 (UniProt A8TX70)
inactive: alvocidib -0.544 | Tubastatin A 0.029 | [1] -0.048 | defactinib -0.111 | [2] 0.256 | encorafenib -0.088 | [3] 0.1 | alisertib -0.038 | [4] 0.07 | gefitinib -0.034

CUEDC2 (UniProt Q9H467)
inactive: alvocidib 0.054 | Tubastatin A 0.036 | [1] 0.03 | defactinib 0.055 | [2] 0.078 | encorafenib 0.006 | [3] -0.026 | alisertib -0.019 | [4] -0.009 | gefitinib 0.019

COG3 (UniProt Q96JB2)
inactive: alvocidib -0.023 | Tubastatin A -0.09 | [1] 0.042 | defactinib -0.016 | [2] -0.041 | encorafenib -0.013 | [3] -0.045 | alisertib 0.032 | [4] -0.018 | gefitinib -0.026

CORO1A (UniProt P31146)
inactive: alvocidib 0 | Tubastatin A -0.02 | [1] 0.013 | defactinib -0.034 | [2] 0.037 | encorafenib -0.051 | [3] 0.144 | alisertib -0.018 | [4] -0.021 | gefitinib -0.037

CHML (UniProt P26374)
Sequence of UniProt P26374 (P26374 whole entry, looked up): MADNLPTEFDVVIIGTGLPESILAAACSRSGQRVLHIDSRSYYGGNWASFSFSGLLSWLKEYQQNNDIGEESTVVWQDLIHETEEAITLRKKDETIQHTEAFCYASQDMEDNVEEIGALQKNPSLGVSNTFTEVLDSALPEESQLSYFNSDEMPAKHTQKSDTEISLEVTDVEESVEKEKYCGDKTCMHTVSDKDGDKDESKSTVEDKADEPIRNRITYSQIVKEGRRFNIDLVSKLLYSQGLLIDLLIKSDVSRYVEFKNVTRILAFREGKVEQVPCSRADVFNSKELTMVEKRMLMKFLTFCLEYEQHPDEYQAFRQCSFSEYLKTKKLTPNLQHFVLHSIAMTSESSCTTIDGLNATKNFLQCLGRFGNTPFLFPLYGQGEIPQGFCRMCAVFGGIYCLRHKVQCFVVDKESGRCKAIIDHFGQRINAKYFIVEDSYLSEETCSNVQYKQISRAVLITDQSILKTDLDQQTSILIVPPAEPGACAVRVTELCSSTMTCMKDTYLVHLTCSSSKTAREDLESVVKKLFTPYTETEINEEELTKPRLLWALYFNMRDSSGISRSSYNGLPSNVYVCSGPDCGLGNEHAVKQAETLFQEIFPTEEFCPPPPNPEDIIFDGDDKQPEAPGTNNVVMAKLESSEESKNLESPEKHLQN
inactive: alvocidib -0.019 | Tubastatin A 0.008 | [1] -0.004 | defactinib -0.025 | [2] 0.002 | encorafenib 0.003 | [3] 0.005 | alisertib 0.014 | [4] 0.011 | gefitinib 0.012

CORO7 isoform 3 (UniProt P57737)
Sequence of UniProt P57737 (P57737 whole entry, looked up): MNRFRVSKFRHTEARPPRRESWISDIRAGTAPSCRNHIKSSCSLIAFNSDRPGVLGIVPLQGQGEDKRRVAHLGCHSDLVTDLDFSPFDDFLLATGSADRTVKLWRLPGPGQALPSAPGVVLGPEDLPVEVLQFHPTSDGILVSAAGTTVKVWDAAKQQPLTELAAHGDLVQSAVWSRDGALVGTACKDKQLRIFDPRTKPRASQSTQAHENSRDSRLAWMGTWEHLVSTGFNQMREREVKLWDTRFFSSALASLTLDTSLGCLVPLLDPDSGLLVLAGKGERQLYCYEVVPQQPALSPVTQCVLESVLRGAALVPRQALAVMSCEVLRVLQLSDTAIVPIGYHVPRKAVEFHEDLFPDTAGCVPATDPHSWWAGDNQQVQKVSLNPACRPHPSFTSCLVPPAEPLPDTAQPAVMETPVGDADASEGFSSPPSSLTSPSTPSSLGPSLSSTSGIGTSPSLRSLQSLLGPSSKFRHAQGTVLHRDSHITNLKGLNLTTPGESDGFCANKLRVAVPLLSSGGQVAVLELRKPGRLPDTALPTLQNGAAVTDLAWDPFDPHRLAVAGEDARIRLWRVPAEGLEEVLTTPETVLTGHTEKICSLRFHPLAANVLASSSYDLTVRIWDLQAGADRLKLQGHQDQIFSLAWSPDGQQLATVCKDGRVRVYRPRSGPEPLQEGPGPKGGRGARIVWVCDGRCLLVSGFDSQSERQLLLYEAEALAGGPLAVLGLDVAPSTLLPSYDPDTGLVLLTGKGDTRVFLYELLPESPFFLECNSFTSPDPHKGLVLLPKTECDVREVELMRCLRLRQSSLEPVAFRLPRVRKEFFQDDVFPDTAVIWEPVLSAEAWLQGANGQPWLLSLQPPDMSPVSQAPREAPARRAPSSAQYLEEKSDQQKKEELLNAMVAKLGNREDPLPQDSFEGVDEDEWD
inactive: alvocidib 0.023 | Tubastatin A -0.087 | [1] -0.008 | defactinib 0.028 | [2] 0.007 | encorafenib -0.008 | [3] 0.114 | alisertib 0.007 | [4] -0.069 | gefitinib -0.047

COG7 (UniProt P83436)
Sequence of UniProt P83436 (P83436 whole entry, looked up): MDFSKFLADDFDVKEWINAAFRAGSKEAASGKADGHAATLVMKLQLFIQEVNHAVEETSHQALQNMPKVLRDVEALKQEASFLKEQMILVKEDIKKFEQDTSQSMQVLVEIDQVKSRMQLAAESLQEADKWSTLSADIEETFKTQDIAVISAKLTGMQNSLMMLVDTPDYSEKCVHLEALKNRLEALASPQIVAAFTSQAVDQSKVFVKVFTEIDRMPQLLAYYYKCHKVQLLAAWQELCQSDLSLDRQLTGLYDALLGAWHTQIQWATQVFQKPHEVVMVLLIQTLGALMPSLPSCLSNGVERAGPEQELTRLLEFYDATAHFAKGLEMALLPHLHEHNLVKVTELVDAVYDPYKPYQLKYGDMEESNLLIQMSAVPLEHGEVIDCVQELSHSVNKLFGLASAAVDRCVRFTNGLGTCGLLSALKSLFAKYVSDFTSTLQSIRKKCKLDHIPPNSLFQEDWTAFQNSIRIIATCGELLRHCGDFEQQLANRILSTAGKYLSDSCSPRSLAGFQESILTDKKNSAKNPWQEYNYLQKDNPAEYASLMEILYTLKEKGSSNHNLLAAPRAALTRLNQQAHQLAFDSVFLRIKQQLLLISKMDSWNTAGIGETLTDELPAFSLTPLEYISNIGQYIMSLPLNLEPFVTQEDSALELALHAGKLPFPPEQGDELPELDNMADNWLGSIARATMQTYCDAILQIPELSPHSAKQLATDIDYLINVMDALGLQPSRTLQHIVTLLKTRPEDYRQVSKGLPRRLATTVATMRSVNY
inactive: alvocidib 0.019 | Tubastatin A -0.114 | [1] -0.02 | defactinib 0.056 | [2] -0.047 | encorafenib 0.028 | [3] 0.035 | alisertib 0.014 | [4] 0.012 | gefitinib 0.004
